# Measured values from the supplement of paper PMC11624193, “Coupling cellular drug-target engagement to downstream pharmacology with CeTEAM” (Nature Communications, 2024).
# Values joined by “and” are separate entries in the source; they are usually repeats but may differ in a detail not shown here. Equal entries are not always repeated. Structures can show the parent of a compound that is named as a salt. Unmarked numbers belong to inactive results.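 Rule for the calls: active = log2 fold change beyond 2 SD from the library mean after excluding viability outliers; inactive = within 2 SD.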
# Molecular target: PARP1 L713F-nLuc biosensor (HCT116) (UniProt P09874)
# Sequence (P09874 whole entry L713F, looked up): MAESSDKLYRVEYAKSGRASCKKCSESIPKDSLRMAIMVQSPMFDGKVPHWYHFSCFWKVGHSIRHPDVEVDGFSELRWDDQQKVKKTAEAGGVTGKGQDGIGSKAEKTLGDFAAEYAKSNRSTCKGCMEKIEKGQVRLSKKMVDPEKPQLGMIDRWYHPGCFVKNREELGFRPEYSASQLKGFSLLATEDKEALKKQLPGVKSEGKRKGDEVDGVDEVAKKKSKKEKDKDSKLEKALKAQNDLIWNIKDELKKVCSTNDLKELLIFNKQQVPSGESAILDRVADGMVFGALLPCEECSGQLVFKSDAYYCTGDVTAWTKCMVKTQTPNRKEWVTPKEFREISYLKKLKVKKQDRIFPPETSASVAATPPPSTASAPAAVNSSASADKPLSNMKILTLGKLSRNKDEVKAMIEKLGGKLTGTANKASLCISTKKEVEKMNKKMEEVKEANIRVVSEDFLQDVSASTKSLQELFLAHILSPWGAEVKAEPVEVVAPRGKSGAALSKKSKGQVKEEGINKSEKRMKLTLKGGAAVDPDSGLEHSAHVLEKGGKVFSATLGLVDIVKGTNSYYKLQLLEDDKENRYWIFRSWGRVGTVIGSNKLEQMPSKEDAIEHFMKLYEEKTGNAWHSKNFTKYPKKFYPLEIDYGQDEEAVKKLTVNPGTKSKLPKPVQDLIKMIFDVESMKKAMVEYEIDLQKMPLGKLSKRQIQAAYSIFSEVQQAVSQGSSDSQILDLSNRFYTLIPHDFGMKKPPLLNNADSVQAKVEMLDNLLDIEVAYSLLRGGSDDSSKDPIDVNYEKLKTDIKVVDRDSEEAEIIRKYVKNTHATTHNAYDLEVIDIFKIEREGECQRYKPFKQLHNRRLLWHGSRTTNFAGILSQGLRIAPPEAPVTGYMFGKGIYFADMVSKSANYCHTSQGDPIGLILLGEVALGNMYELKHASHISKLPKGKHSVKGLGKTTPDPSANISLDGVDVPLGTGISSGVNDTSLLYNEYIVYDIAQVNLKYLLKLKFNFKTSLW
# Assay: PARP1 L713F-nLuc/akaLuc ratio relative to DMSO control (biosensor stabilization) (fold change); higher = more PARP1 biosensor stabilization (target engagement / stabilizer), active = hit call of the paper
# Settings: stock concentration (mM; final µM = stock mM x 1): 10; 24 h
row,Structure (SMILES),PARP1 L713F-nLuc/akaLuc ratio
1,NCCNc1ccc(NCCN)c2c1C(=O)c1ccncc1C2=O [Pixantrone Maleate],1.15
2,COc1cc2ncnc(Oc3cccc(NC(=O)Nc4cc(C(C)(C)C(F)(F)F)on4)c3)c2cc1OC,1.02
3,Cc1cccc(-c2[nH]c(CNc3ccccc3F)nc2-c2ccc3ncnn3c2)n1 [Vactosertib ?(TEW-7197)],1.18
4,"C=CC(=O)N1C[C@@H](Nc2ncnc3[nH]ccc23)CC[C@H]1C [(2R,5S)-Ritlecitinib]",1.05
5,NC(=O)c1cccc(N)c1 [3-Aminobenzamide],0.995
6,CN1CC[C@@H](NC(=O)Nc2ccc(C#N)cc2)C[C@@H]1c1nc2ccccc2[nH]1,0.89
7,CN(C)CCCCC(=O)Nc1ccc(NC(=S)NC(=O)c2ccc(C(C)(C)C)cc2)cc1 [Tenovin-6 (Hydrochloride)],0.665
8,CCOC(=O)NCCCC(=O)NCCc1ccccc1 [Santacruzamate A],0.97
9,COc1cc(N2CCN(C)CC2)ccc1Nc1nccc(-c2cn(C)c3cnccc23)n1,0.923
10,COc1cc(Nc2ncc(F)c(Nc3ccc4c(n3)N(COP(=O)(O)O)C(=O)C(C)(C)O4)n2)cc(OC)c1OC [Fostamatinib (R788)],0.614
11,CCN(CC)c1ccc(C=NNC(=O)c2ccncc2)c(O)c1,0.543
12,CC(C)NC[C@@H](C(=O)N1CCN(c2ncnc3c2[C@H](C)C[C@H]3O)CC1)c1ccc(Cl)cc1 [Ipatasertib (GDC-0068)],0.669
13,Nc1nc(=S)c2[nH]cnc2[nH]1 [6-Thioguanine],1.43
14,CC[C@H](C)C(=O)O[C@H]1C[C@H](O)C=C2C=C[C@H](C)[C@H](CC[C@@H](O)C[C@@H](O)CC(=O)O)[C@H]21 [Pravastatin sodium],0.829
15,O=C(Nc1nc2cccc(-c3ccc(CN4CCS(=O)(=O)CC4)cc3)n2n1)C1CC1 [Filgotinib],0.941
16,CS(=O)(=O)c1ccc(Oc2cc(F)cc(C#N)c2)c2c1C(O)C(F)C2 (stereo not drawn),0.836
17,CC(C)(O)CNc1nc(Nc2ccnc(C(F)(F)F)c2)nc(-c2cccc(C(F)(F)F)n2)n1 [Enasidenib (AG-221)],1.96
18,O=C(O)c1ccc(CN2CCC(CN[C@@H]3C[C@H]3c3ccccc3)CC2)cc1,0.815 and 0.79 and 0.987
19,C=CC[C@@H]1/C=C(\C)C[C@H](C)C[C@H](OC)[C@H]2O[C@@](O)(C(=O)C(=O)N3CCCC[C@H]3C(=O)O[C@H](/C(C)=C/[C@@H]3CC[C@@H](O)[C@H](OC)C3)[C@H](C)[C@@H](O)CC1=O)[C@H](C)C[C@@H]2OC [Tacrolimus (FK506)],0.7
20,CCn1c(C(=O)N(C2CC2)C2CC2)cc2c3c(ncn3C)c(Nc3cc(C)n(C)n3)nc21,1.01
21,CC(C)c1c(C(=O)Nc2ccccc2)c(-c2ccccc2)c(-c2ccc(F)cc2)n1CC[C@@H](O)C[C@@H](O)CC(=O)O [Atorvastatin Calcium],0.363
22,O=C(/C=C\n1cnc(-c2cc(C(F)(F)F)cc(C(F)(F)F)c2)n1)NNc1cnccn1 [Selinexor (KPT-330)],0.434
23,CCN1CCN(Cc2ccc(Nc3ncc(F)c(-c4cc(F)c5nc(C)n(C(C)C)c5c4)n3)nc2)CC1 [Abemaciclib],0.621
24,CN(C)Cc1ccc(-c2nc3cccc4c3n2CCNC4=O)cc1,8.09 (active)
25,Nc1ccc(S(=O)(=O)NCCc2ccccc2)cc1,0.888
26,O=C(c1cncc(Br)c1)N1CCC(N2CCCC2)CC1,1.73
27,Cn1cc(C(N)=O)ccc1=O [Nudifloramide],0.909
28,CN(C)C[C@@H]1CCn2cc(c3ccccc32)C2=C(C(=O)NC2=O)c2cn(c3ccccc23)CCO1,0.636
